Source: PubChem BioAssay (NCATS)
Inconclusive results are not listed. Active and inactive are the calls of the source. Unless noted, calls come from the whole dose curve; as a rule, active = well fitted curve in either direction with a large enough effect (not every such curve was filed as active); inconclusive = small, poorly fitted or top-dose-only effect, or another doubt; inactive = flat fitted curve, though single readings scatter.

Assays:
[1] = biological target: Lysosomal acid glucosylceramidase (Homo sapiens) (UniProt P04062); assay: Glucocerebrosidase-p2 (AID 348; in the data active = potency below about 10 µM; note: potency is the fitted concentration of half-maximal effect); details: purified GBA, blue fluorogenic substrate, 40 min
Chain of Lysosomal acid glucosylceramidase (Homo sapiens) (P04062 whole entry, looked up): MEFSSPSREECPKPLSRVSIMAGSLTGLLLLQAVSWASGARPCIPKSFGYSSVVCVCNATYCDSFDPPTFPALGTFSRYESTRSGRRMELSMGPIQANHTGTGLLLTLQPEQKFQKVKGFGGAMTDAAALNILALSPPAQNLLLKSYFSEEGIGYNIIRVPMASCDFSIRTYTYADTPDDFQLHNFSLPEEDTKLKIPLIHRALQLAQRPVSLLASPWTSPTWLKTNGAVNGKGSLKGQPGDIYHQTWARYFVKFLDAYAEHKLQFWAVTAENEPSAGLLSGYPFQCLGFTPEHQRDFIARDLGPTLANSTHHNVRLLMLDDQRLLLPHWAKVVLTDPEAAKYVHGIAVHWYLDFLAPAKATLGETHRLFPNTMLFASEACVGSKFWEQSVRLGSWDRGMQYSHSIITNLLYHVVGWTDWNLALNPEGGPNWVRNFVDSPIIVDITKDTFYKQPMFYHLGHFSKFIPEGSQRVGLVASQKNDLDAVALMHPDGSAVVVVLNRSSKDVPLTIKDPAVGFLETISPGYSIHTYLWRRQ
In short: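 Normal human glucocerebrosidase (0.2 nM) with blue fluorogenic substrate (80 uM final) in citrate/phosphate pH 5.9 with 10mM sodium taurocholate, 0.01% tween-20; 40 min RT, NaOH/glycine stop; fluorescence Ex 365/Em 440; AC50 from a titration from 0.6 nM upwards.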

[2] = AP1 Signaling Pathway (AID 357); details: ME-180 AP-1-bla reporter, EGF-induced, beta-lactamase ratio, 5 h; at 7.69 µM (top of the series) unless noted;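 note: ME-180 reporter cells stimulated with EGF at its EC50 level; % is set by controls: 0 for no effect and ±100 for the full control effect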
In short: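 A ratiometric CCF4 readout (405 nm excitation; 460 and 530 nm emission) quantified AP-1-driven beta-lactamase in ME-180 cells after 5 h with compound and EC50 EGF; AC50 values were derived for activators and inhibitors.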

[3] = biological target: Cytochrome P450 1A2 (Homo sapiens) (UniProt P05177); assay: p450-cyp1a2 (AID 410; calls by dose curve; note: potency is the fitted concentration of half-maximal effect;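 for activity change, negative = inhibition: -100% = full effect of reference inhibitor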); details: recombinant CYP1A2, luciferin-ME demethylation, luminescence; series mostly up to 57 µM
Chain of Cytochrome P450 1A2 (Homo sapiens) (P05177 whole entry, looked up): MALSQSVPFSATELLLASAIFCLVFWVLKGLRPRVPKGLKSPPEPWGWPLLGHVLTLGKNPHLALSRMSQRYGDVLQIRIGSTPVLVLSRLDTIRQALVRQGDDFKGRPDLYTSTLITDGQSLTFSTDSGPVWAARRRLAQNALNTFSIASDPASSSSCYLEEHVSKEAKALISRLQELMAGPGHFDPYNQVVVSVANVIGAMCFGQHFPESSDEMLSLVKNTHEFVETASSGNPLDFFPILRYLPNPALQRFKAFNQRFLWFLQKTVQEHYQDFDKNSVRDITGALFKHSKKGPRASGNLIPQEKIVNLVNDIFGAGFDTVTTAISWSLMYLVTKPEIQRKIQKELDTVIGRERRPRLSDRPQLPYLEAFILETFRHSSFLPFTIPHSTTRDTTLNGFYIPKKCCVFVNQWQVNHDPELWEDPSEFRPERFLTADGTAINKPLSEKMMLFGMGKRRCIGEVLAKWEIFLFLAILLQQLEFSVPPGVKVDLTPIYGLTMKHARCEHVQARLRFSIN
In short: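 O-Demethylation of luciferin 6' methyl ether by human CYP1A2 is monitored as luciferase luminescence. Substrate sits at Km (100uM); enzyme is 20nM. Values are scaled to 57 uM furafylline as maximal inhibition.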

[4] = NFAT Signaling Pathway (AID 444); details: Jurkat NFAT-bla M1, carbachol, beta-lactamase ratio, 5 h; at 7.69 µM (top of the series) unless noted;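 note: carbachol stimulus at about its EC50 of 1 µM final; % is set by controls: 0 for no effect and ±100 for the full control effect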
In short: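 Read-out: CCF4 FRET ratio (460 nm/530 nm) after 1 h RT dye loading, used for %activity and AC50 from titration series. Cells: Jurkat NFAT-β-lactamase/M1 line, treated with compound plus 1 uM carbachol for 5 h, 37 °C.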

[5] = biological target: Glucocorticoid receptor (Homo sapiens) (UniProt P04150); assay: GR-EFC Redistribution (AID 451; calls by dose curve; note: potency is the fitted concentration of half-maximal effect); details: CHO-K1 GR-EFC translocation, beta-gal luminescence, 2 h
Chain of Glucocorticoid receptor (Homo sapiens) (P04150 whole entry, looked up, the tested form may be a part): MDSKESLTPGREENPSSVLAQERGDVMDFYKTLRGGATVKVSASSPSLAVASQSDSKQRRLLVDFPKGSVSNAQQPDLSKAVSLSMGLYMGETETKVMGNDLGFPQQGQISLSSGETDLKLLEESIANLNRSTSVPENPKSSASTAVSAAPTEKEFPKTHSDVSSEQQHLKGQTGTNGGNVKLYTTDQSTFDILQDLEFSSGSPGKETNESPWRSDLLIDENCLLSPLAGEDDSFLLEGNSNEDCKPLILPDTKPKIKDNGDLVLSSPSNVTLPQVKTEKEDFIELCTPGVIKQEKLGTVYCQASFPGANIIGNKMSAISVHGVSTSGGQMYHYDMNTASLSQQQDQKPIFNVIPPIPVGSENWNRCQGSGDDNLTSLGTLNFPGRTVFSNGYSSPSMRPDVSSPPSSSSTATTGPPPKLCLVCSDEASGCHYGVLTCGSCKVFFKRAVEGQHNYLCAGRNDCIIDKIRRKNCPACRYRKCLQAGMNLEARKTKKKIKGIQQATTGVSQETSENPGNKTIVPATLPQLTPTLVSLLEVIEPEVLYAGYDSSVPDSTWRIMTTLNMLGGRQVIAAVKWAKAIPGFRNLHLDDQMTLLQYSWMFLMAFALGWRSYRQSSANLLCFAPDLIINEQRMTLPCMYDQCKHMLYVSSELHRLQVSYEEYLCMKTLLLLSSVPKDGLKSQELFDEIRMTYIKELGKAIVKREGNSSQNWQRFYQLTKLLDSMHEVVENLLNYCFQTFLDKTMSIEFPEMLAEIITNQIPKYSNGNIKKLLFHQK
In short: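 Translocation of GR-ED fusion to nuclear EA restores b-gal, read by luminescence after 1 h room-temperature detection. Engineered CHO-K1 biosensor cells, 1,000/well, exposed 2 h at 37 C to titrations up to 46 uM final.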

[6] = biological target: 3',5'-cyclic-AMP phosphodiesterase 4B (Homo sapiens) (UniProt Q07343); assay: qHTS Assay for Inhibitors of PDE-IV (AID 607; active = well fitted activation curve with a large enough effect in the main read-out, with a control signal flat, not every such curve was filed as active; note: % of control where 0% means no effect); details: HEK293 ACTOne CNG channel cells, membrane potential fluorescence; series mostly up to 22.9 µM
Chain of 3',5'-cyclic-AMP phosphodiesterase 4B (Homo sapiens) (Q07343 whole entry, looked up): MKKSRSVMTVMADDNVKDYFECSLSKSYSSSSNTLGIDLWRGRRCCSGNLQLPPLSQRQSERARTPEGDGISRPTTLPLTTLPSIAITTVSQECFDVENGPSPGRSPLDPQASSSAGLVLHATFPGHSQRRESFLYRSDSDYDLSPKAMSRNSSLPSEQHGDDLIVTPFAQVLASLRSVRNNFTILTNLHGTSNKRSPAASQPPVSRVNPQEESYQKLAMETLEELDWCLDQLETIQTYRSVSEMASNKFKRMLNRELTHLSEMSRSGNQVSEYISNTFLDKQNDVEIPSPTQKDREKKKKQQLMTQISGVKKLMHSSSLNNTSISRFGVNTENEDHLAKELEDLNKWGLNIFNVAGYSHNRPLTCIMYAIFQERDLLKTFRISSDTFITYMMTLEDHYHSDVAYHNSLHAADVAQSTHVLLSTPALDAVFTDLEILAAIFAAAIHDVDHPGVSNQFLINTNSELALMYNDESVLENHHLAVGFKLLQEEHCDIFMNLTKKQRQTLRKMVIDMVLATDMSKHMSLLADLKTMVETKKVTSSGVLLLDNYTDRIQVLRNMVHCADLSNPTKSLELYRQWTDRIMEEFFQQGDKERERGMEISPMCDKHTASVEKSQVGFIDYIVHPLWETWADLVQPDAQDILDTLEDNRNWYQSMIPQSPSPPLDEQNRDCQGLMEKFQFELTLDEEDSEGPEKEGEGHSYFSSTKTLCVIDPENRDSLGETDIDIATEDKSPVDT
In short: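 Live HEK293 cells with a modified cyclic nucleotide-gated (CNG) channel report intracellular cAMP via membrane-potential dye fluorescence (ex 535/em 590 nm). Endogenous PDE-IV was targeted. Compounds were tested at up to 22.9 uM final; RO 20-1724 100 uM served as control.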

[7] = biological target: Cytochrome P450 3A4 (Homo sapiens) (UniProt P08684); assay: qHTS Assay for Inhibitors and Substrates of Cytochrome P450 3A4 (AID 884; active = well fitted curve in the direction sought with a large enough effect; an effect the other way counts as inactive or inconclusive; note: nearly all actives have a fitted effect of over 50% in size; note: potency is the fitted concentration of half-maximal effect); details: recombinant CYP3A4, Luciferin-PPXE luminescence; series mostly up to 57.1 µM
Chain of Cytochrome P450 3A4 (Homo sapiens) (P08684 whole entry, looked up): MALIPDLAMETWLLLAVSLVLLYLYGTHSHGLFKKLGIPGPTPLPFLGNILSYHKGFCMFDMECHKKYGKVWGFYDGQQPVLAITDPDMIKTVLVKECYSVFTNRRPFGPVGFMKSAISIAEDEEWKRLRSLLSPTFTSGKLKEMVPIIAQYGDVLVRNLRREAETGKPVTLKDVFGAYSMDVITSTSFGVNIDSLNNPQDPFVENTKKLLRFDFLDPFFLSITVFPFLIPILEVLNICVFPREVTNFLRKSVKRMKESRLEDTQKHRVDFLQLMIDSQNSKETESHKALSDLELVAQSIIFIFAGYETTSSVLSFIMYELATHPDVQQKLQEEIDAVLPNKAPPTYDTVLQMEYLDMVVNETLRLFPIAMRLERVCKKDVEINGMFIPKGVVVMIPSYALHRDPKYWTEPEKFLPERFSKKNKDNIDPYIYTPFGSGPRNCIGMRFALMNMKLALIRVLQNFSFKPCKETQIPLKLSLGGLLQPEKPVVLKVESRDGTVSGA
In short: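 Luminescent readout of luciferin produced by CYP3A4 (20 nM) dealkylation of Luciferin-PPXE, 25 uM (its KM). NADPH-driven reaction ran 60 min at RT after 10 min compound preincubation; data scaled to 57 uM ketoconazole as 100% inhibition.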

[8] = biological target: Cytochrome P450 3A4 (Homo sapiens) (UniProt P08684); assay: qHTS Assay for Activators of Cytochrome P450 3A4 (AID 885; active = well fitted curve in the direction sought with a large enough effect; an effect the other way counts as inactive or inconclusive; note: nearly all actives have a fitted effect of over 65% in size; note: potency is the fitted concentration of half-maximal effect); details: recombinant CYP3A4, Luciferin-PPXE luminescence, 60 min; series mostly up to 57.1 µM
In short: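 Using 20nM recombinant human CYP3A4 in potassium phosphate (200mM), substrate Luciferin-PPXE at 25uM, luminescent luciferin detection followed a 60-min RT NADPH reaction; data scaled to 57 uM ketoconazole.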

[9] = qHTS Assay for Lipid Storage Modulators (AID 1519; calls by dose curve); details: Drosophila S3 cells, BODIPY lipid droplet/cell ratio, laser cytometry, cells loaded with oleic acid; for activity change, negative = inhibition: at 57.5 µM (top of the series)
In short: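 Cells seeded at 5,000 per well were treated with compounds over a concentration series and loaded with oleic acid (400 uM, as added). Lipid droplet fluorescence (488 nm excitation, 500-530 nm channel) was read by laser-scanning cytometry and normalized to 20 uM Triacsin C.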

[10] = Primary qHTS for small molecule stabilizers of the endoplasmic reticulum resident proteome: Secreted ER Calcium Modulated Protein (SERCaMP) assay (AID 1508630; active = well fitted curve in the direction sought with a large enough effect; an effect the other way counts as inactive or inconclusive; note: % is set by controls: 0 for no effect and ±100 for the full control effect); details: SH-SY5Y GLuc-SERCaMP (Gaussia luciferase released on ER calcium loss) secretion, thapsigargin, luminescence; series mostly up to 38.4 µM
In short: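 The SH-SY5Y reporter protocol was run at 3 concentrations up to 38.3 uM (primary) or 11 concentrations (follow-up): 16 h compound, 100 nM thapsigargin for 4 h, then extracellular luciferase luminescence.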

[11] = Stat Signaling Pathway (AID 446); details: ME-180 SIE beta-lactamase reporter, IL-6 stimulated, 5 h; at 7.69 µM (top of the series) unless noted;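 note: ME-180 cervical cancer cells given 40 pM IL-6 alongside compound; SIE-controlled beta-lactamase reporter measured as 460/530 nm FRET emission ratio; % is set by controls: 0 for no effect and ±100 for the full control effect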
In short: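 Overnight-plated ME-180 cells bearing a STAT Inducible Element beta-lactamase reporter; 5 h co-exposure to compound and 40 pM IL-6; values normalized to 300 pM IL-6 and 125 nM JAK inhibitor controls.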

[12] = biological target: Mitogen-activated protein kinase 10 (Mus musculus) (UniProt Q61831); assay: JNK3 AlphaScreen Assay (AID 530); details: JNK3 lysate, c-Jun phosphorylation; series mostly up to 57.1 µM
In short: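 qHTS titrations with 15 min compound pre-incubation before adding ATP (10 uM final). Read-out: AlphaScreen of Ser73-phosphorylated biotin-GST-cJun using HepG2 lysate JNK3 activated by IL-1β and TNFα.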

[13] = qHTS Assay for Identification of Small Molecule Agonists for Hypoxia Response Element Signaling Pathway (AID 914; active = well fitted activation curve with a large enough effect in the signal ratio, with a control signal flat, not every such curve was filed as active; the % refers to the signal ratio; note: potency is the fitted concentration of half-maximal effect; for activation: % of control where 0% means no effect); details: ME-180 (cervical carcinoma) HRE-bla reporter, beta-lactamase ratio, CoCl2, 17 h; activation: stronger effect = higher value
In short: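 In Opti-MEM containing 0.5% dialyzed FBS and 10 mM HEPES, ME-180 HRE-bla cells received a compound titration and EC50 CoCl2. They were incubated 17 hours, then CCF4-loaded 2.5 hours at room temperature before ratio reading.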

[14] = biological target: Cytochrome P450 2D6 (Homo sapiens) (UniProt P10635); assay: qHTS Assay for Inhibitors and Substrates of Cytochrome P450 2D6 (AID 891; active = well fitted curve in the direction sought with a large enough effect; an effect the other way counts as inactive or inconclusive; note: nearly all actives have a fitted effect of over 60% in size; note: potency is the fitted concentration of half-maximal effect); details: recombinant CYP2D6, luciferin-ME EGE luminescence; series mostly up to 57.1 µM
Chain of Cytochrome P450 2D6 (Homo sapiens) (P10635 whole entry, looked up): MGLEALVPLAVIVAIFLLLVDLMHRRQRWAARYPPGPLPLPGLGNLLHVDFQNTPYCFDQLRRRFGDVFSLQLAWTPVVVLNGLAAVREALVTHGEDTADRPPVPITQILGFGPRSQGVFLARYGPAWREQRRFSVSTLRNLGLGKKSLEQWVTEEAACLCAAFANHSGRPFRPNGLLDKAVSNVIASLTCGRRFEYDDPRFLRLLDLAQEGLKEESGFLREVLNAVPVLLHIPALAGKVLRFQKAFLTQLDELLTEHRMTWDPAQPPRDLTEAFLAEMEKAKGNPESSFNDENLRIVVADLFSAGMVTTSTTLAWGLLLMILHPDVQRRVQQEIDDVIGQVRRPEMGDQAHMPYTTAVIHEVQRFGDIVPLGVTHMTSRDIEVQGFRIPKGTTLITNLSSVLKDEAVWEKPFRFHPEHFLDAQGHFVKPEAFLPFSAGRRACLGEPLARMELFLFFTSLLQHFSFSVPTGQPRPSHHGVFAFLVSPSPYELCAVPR
In short: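 Luminescent read-out of luciferin formed by 5 nM human CYP2D6 demethylating 30 uM Luciferin-ME EGE (Km level) over 60 min at room temperature after NADPH regeneration addition. Data normalized to full inhibition by 1.43 uM quinidine.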

[15] = biological target: Glucocorticoid receptor (Homo sapiens) (UniProt P04150); assay: GR-GFP Redistribution (AID 450;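 active = compounds whose dose series gives a full or clear partial fitted curve of increased nuclear translocation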; note: potency is the fitted concentration of half-maximal effect); details: U2OS GR-GFP nuclear translocation, laser cytometry, 2 h
[16] = measured here: cell count channel max response
[17] = measured here: lipid channel max response

| SMILES | Potency [1] | activity change, negative = inhibition [2] | Potency [3] | activity change, negative = inhibition [4] | Potency [5] | Potency [6] | Potency [7] | Potency [8] | activity change, negative = inhibition [9] | max response [9, 16] [%] | max response [9, 17] [%] | Potency [10] | activity, negative = inhibition [11] | outcome [12] | activation [13] | Potency [14] | Potency [15] | Potency [13] |
| --- | --- | --- | --- | --- | --- | --- | --- | --- | --- | --- | --- | --- | --- | --- | --- | --- | --- | --- |
| O=C(c1ccncc1)N1CCC2(CC1)CN(c1cccc(-c3ccccc3)c1)C2 | > 11.4 µM (inactive) | -2.83% (inactive) | 15.8 µM (active) | 7.15% (inactive) | > 46 µM (inactive) | inactive | 7.94 µM (active) | inactive | -2.24% (inactive) | 13.1 | 11.3 | inactive |  |  |  |  |  |  |
| CC(C)NC(=O)N1CC2(CCN(C(=O)c3ccco3)CC2)C1 | > 11.4 µM (inactive) | -14.7% (inactive) | inactive | 16.4% (inactive) | > 46 µM (inactive) | inactive |  |  | -0.739% (inactive) | -15.7 | -15.1 | inactive | -2.76% (inactive) | inactive | 0.544% (inactive) |  |  |  |
| Cn1cccc1C(=O)N1CCC2(CC1)CCN(c1ccccc1)CC2 | > 11.4 µM (inactive) | -11.3% (inactive) | 12.6 µM (active) | 20.8% (inactive) | > 46 µM (inactive) | inactive | inactive | 15.8 µM (active) | 5.03% (inactive) | 9.38 | 16.6 | inactive | -1.51% (inactive) |  |  |  |  |  |
| COc1ccccc1CN1CC2(CCN(S(C)(=O)=O)CC2)C1 | > 11.4 µM (inactive) | -11.2% (inactive) | inactive | -7.23% (inactive) |  | inactive |  |  | 6.08% (inactive) | 11.6 | 24 | inactive | 4.21% (inactive) | inactive |  | inactive |  |  |
| O=C(Nc1ccccc1)N1CCCC2(CCN(C(=O)c3ccco3)CC2)C1 | > 11.4 µM (inactive) | -8.89% (inactive) | 20 µM (active) | -7.1% (inactive) |  | inactive |  | inactive | 4.55% (inactive) | 12 | 20.3 | inactive | -4.1% (inactive) | inactive |  |  |  |  |
| O=c1c(-c2cc(F)cc(F)c2)nc2cnc(N3CCOCC3)nc2n1C1CC1 | > 11.4 µM (inactive) | 7.91% (inactive) | 1 µM (active) | 6.75% (inactive) | > 46 µM (inactive) |  |  |  | 0.7% (inactive) | 9.59 | 11.7 | inactive |  | inactive |  |  | > 9.22 µM (inactive) | 1.58 µM (active) |
| Cn1cccc1C(=O)N1CCC[C@@]2(CCN(Cc3ccccc3)C2)C1 | > 11.4 µM (inactive) | -8.23% (inactive) | 10 µM (active) | -14.1% (inactive) | > 46 µM (inactive) | inactive |  | inactive | 3.81% (inactive) | 5.36 | 9.58 | inactive |  | inactive |  | 2 µM (active) |  |  |
